Hits are enriched below; roughly 9% of the tested compounds scored in any of these assays.
JMJD2A Tudor inh = blocks the human JMJD2A Tudor domain. AlphaScreen JMJD2A-Tudor / H3K4me3 peptide binding. O75164. actives 4.4% (n = 390,000). Potency, µM (top dose mostly 114 µM), without a hit: at the top dose activity change, negative = inhibition, most hits filed as inhibitors; further: on the % scale 0 is the no-effect control and ±100 the full control effect; nearly all actives have a fitted effect of over 50% in size
BAZ2B block = blocks human BAZ2B; Potency, µM (doses to about 114 µM), inactives show at the top dose activity change, negative = inhibition, usual class: inhibitors; AID 504333; Q9UIF8; AlphaScreen BAZ2B-H3K14Ac peptide displacement; actives 4.4% (n = 360,000); further: on the % scale 0 is the no-effect control and ±100 the full control effect; nearly all actives have a fitted effect of over 60% in size
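AlphaScreen displacement: compounds (up to 110uM) incubated 30 min at room temperature with a preformed 50 nM BAZ2B/50 nM biotinylated H3K14Ac peptide complex in PBS pH 7.4 with Tween-20. Donor and acceptor beads at 10 ug/mL final added, 20 min light-protected before reading.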
PLK1 PBD inh = inhibitors of human PLK1 polo-box domain binding | P53350 | Plk1 PBD binding of FITC phosphopeptide, fluorescence polarization | Potency, µM, for the others: max response, negative = inhibition, actives largely listed as inhibitors | actives 2.8% (n = 360,000); further: series mostly up to about 57 µM; on the % scale 0 is the no-effect control and ±100 the full control effect; nearly all actives have a fitted effect of over 65% in size
Target sequence (P53350 whole entry, looked up, the tested form may be a part): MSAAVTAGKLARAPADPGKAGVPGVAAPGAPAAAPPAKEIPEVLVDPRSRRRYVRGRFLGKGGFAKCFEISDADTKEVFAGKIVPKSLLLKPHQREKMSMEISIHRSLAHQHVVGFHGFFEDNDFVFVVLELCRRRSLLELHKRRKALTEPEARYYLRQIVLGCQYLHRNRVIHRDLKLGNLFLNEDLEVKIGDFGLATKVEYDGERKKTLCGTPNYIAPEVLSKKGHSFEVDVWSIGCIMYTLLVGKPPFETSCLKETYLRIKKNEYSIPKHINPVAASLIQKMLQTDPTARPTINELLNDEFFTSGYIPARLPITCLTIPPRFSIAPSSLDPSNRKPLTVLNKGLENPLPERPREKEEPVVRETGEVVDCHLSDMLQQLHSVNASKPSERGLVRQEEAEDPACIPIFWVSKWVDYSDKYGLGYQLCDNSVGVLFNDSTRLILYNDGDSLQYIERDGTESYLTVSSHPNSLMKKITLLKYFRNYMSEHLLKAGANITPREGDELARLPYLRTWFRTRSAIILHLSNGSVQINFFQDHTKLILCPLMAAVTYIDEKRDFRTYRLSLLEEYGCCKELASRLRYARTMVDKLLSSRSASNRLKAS
12-LOX inh = ALOX12 (human) lipoxygenase inhibition | P18054 | Potency, µM (doses to about 108 µM), for the others: at the highest dose activity change, negative = inhibition, hits mostly inhibitors | AID 1671190 | purified 12hLO, xylenol orange hydroperoxide absorbance | actives 1.1% (n = 580,000); further: on the % scale 0 is the no-effect control and ±100 the full control effect
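Purified human 12hLO at 150 nM in 25 mM Hepes, 0.01% Triton X-100, pH 7.0, preincubated 15 min at room temperature with compound. Reaction started with 40 uM arachidonic acid, 30 min at room temperature. Hydroperoxide measured by Fe-xylenol orange, 573/405 nm absorbance ratio.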
HP1b binding inh = blocks HP1-beta chromodomain binding to methylated histone tails. P83916. AlphaScreen HP1-beta / biotin-H3K9me3 peptide binding. Potency, µM (highest dose often 114 µM), for inactives: top-dose activity change, negative = inhibition, most hits filed as inhibitors. actives 0.56% (n = 390,000); further: nearly all actives have a fitted effect of over 70% in size
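Compound inhibition of the preformed complex between 50 nM HP1-beta and 50 nM biotinylated H3K9me3 peptide was read by AlphaScreen. Buffer was PBS pH 7.4 with 0.01% Tween-20. Incubations ran 30 min at room temperature, with 10 ug/mL donor/acceptor beads.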
G9a block = inhibitors of human histone lysine methyltransferase G9a | actives 8.8% (n = 350,000) | G9a H3K9 monomethylation, AlphaScreen, 2 h | AID 504332 | Q96KQ7 | Potency, µM (titrated, usually from 102 µM), inactives show at the highest dose activity, negative = inhibition, hits mostly inhibitors; further: on the % scale 0 is the no-effect control and ±100 the full control effect; nearly all actives have a fitted effect of over 75% in size
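Readings reflect AlphaScreen signal from monomethyl-H3K9 antibody detection. HMT at 20 nM; substrate b-H3K9 500 nM; cofactor SAM 20 uM; 2 h RT reaction; compounds tested as titrations in qHTS with 15 min preincubation.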
An asterisk follows results filed as active; ? = inconclusive; nt = no result shown; ! = a repeat was not active; [ ] = dose if it differs, or a comment. The call rests on the fitted dose curve; in most records, active means well fitted curve in the direction sought with a large enough effect; inconclusive means small, poorly fitted or top-dose-only effect, or another doubt; inactive means no such curve, though single readings can be large; an effect the other way counts as inactive or inconclusive. Potency means the concentration at half of the fitted maximal effect.

SMILES	JMJD2A Tudor inh	BAZ2B block	PLK1 PBD inh	12-LOX inh	HP1b binding inh	G9a block
CC(=O)c1c(C)[nH]c(C2=NNC(=NC(C)(C)C)SC2)c1C	-15%	nt	-4%	-11%	27%	32µM*
COc1cccc(-c2sc3ccccc3c2-c2ccc(OCCN(C)C)cc2)c1	45µM*	nt	3%	?	?	nt
COc1ccc(/C=C/C(=O)OCC(=O)NC2CCCC(C)C2C)cc1 (configuration not stated)	-5%	nt	-7%	167%	31%	nt
Cc1cc(=O)[nH]c(SCC(=O)NN(c2ccccc2)c2ccccc2)n1	-19%	0%	-2%	-6%	26%	nt
CN(C)C(CNC(=O)C1CCN(S(=O)(=O)c2ccccc2)CC1)c1ccccc1 (configuration not stated)	-7%[11.4 µM]	2%	34µM*	-10%	13%	19%[59 µM]
O=C(CCc1ncc(-c2ccccc2Cl)o1)NCc1ccccc1Cl	nt	nt	nt	4%	nt	nt
c1ccc(Nc2cc(Nc3ccccc3)[nH]n2)cc1	?	45µM*	-26%	?	-26%	?
CC1CC(OCC(O)CN2CCOCC2)CC(C)(C)C1 (configuration not stated)	-15%	3%	2%	-2%	36%	-11%[59 µM]
Cc1ccc(CSc2nnc(SCC(=O)N/N=C/C=C/c3ccco3)s2)cc1	-13%	50µM*	-11%	-28%	5%	?
COc1ccc2nc(-c3ccc(N)cc3)[nH]c2c1	?	-5%	?	0%	-20%	-44%[59 µM]
CCSc1ncc(Cl)c(C(=O)N(Cc2ccccc2)Cc2ccco2)n1	2%	24%	nt	-9%	55%	17%[59 µM]
CCCCC(=O)Nc1ccc(NCc2ccc(C)s2)cc1	?	-35%	-22%	0%	-1%	50µM*
CC(=O)C1=C(C)NC(SCc2cccc([N+](=O)[O-])c2)=C(C#N)C1c1ccco1 (configuration not stated)	?	40µM*	-11%	126%	-13%	nt
Cc1nc(Nc2ccccc2)sc1C(=O)c1ccc(F)cc1	3%	?	0%	?	38%	?
CCOc1ccccc1C(=S)NC1CCCCC1	-1%	8%	?	?	25%	35µM*
COCCc1noc([C@@H]2CC(F)(F)CN2C(=O)Cn2ccc(C)n2)n1	nt	nt	nt	-9%	nt	nt
CCc1ccc(N2CC(C(=O)Nc3ccc(S(=O)(=O)N4CCCCC4)cc3)CC2=O)cc1 (configuration not stated)	-10%	10%	-6%	?	22%	nt
C=CCN(CC=C)C(=O)C1CCN(C(=O)c2cccc(F)c2)CC1	nt	nt	nt	-46%	nt	nt
CC1(C)OC(C)(C)/C(=C/Nc2ccc(O)cc2)C1=O	?	?	-7%	?	-27%	8.9µM*
CC(C)(C)c1cc(CNC2CS(=O)(=O)C[C@@H]2O)cc(C(C)(C)C)c1O (some centres not stated)	-23%	?	?	0%	38%	18µM*
COc1ccc(N2CCN(C(=O)Nc3cn(CC(C)C)c(=O)c4ccccc34)CC2)cc1	?	2%[57.1 µM]	nt	-2%	26%	?
Nc1ccccc1N=c1ssnc1Cl	?	50µM*	4.7µM*	?	-13%	1.3µM*
CCN1/C(=C/c2ccc3cc(C)ccc3[n+]2C)Sc2ccc3sccc3c21	14µM*	45µM*	-13%	45µM*	-16%	16µM*
O=C1c2ccccc2-c2c1cccc2C(=O)N1CCN(C(=O)c2ccco2)CC1	-12%	-6%	-28%	-22%	19%	?
Cc1ccc(-n2nnc(-c3nsc(NC(=O)c4cccc(Cl)c4)n3)c2C)cc1C	-6%	3%	nt	-5%	27%	-23%[59 µM]
SMILES	JMJD2A Tudor inh	BAZ2B block	PLK1 PBD inh	12-LOX inh	HP1b binding inh	G9a block
COc1ccc(C(=O)NC(=S)NNC(=O)Cc2cccs2)cc1	?	-4%	-8%	?	4%	11µM*
CCn1cc(S(=O)(=O)c2ccc(C)cc2)[nH]c1=O	-15%	-38%	-1%	0%	18%	17%
O=C(C=Cc1ccco1)N1CCOCC1	-10%	nt	-14%	-3%	9%[57 µM]	nt
CCCC(=O)Nc1nnc(Sc2ccc(N(C)C)cc2)s1	-2%	1%	-11%	413%	2%	-9%[12.7 µM]
COc1ccccc1NC(=O)CCN1C(=O)c2ccccc2C1=O	1%	3%	-17%	0%	24%	79µM*
O=C1C=C(Nc2ccc(O)cc2)C(=O)c2ccccc21	?	28µM*	-3%	17%	-9%	nt
CC1CCc2nc(NC(=O)CN3CCOCC3)sc2C1 (configuration not stated)	-11%	2%	2%	?	26%	35%[12.7 µM]
O=C(N[C@@H]1CCN(C(=O)c2nnc3n2CCCC3)C[C@H]1O)c1cnccn1	nt	nt	nt	-10%	nt	nt
Cc1nn(-c2ccccc2)c(C)c1/C=N\N1CCN(c2ccc(Cl)cc2)CC1	28µM*	32µM*	-6%	0%	?	?
O=C(COC(=O)c1ccc(S(=O)(=O)NCc2ccco2)cc1)NCC1CCCCC1	?	?	-13%	?	-5%	-2%[12.7 µM]
C=CCn1c(SCc2nc(N)nc(N(C)C)n2)nnc1-c1cccnc1	-11%	?	1%	?	21%	50µM*
Cc1ccccc1S(=O)(=O)N1[C@@H](c2ccccc2)C(C(=O)O)=CC[C@H]1c1ccc(Cl)cc1	-11%	6%	?	?	46%	-11%[2.33 µM]
CC(C)CCNC(=O)c1ccc2c(c1)NC(=O)C(CS(=O)(=O)Cc1cccc(Br)c1)N2 (configuration not stated)	?	2%[57.1 µM]	nt	-30%	22%	13µM*
CCn1c(SCC(=O)NCc2ccc3c(c2)OCO3)nnc1-c1ccco1	-6%	-11%	-11%	-3%	15%	-11%
COc1ccc2cc1Oc1ccc(cc1)CC1c3cc(c(OC)cc3CCN1C)Oc1c(OC)c(OC)c(OC)c3c1C(C2)N(C)CC3 (configuration not stated)	nt	nt	nt	-24%[57.4 µM]	nt	nt
c1cncc(-c2cncnc2-n2ccnc2)c1	nt	nt	nt	7.9µM*	nt	nt
N[C@H](C(=O)N[C@@H]1C(=O)N2C(C(=O)O)=C(Cl)CS[C@@H]12)c1ccccc1	nt	nt	nt	nt	nt	8.9µM*!
Cc1c(C#N)c(O)[nH]c(=O)c1N=Nc1ccc(Cl)c(C(=O)O)c1	3%	1%	4%	?	29%	14%[2.33 µM]
O=C(Nc1cnn(Cc2ccc(F)cc2)c1)c1cc2nc(-c3ccco3)cc(C(F)(F)F)n2n1	-13%	7%	-9%	392%	16%	9%
O=C(NCc1ccc2c(c1)OCO2)C1CCN(S(=O)(=O)c2cccc3nsnc23)CC1	-21%	7%	-3%	0%	12%	-32%
